Results on 14 compounds are retold here after PubChem BioAssay (NCI).

Compounds without any hit were thinned out: in the full panel of roughly 83,000, 20% have a hit.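 Cells were grown in 96-well plates and exposed to the test compound at a single concentration for 48 hours; results are reported as percent growth, with values below 10 considered active.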 Unmarked numbers belong to inactive results. The source made the active and inactive calls.

Some test systems named below: EKVX NSCLC; SN12C renal; UO-31 renal; TK-10 renal; ACHN renal; CAKI-1 renal; A498 renal; CCRF-CEM leukemia; MOLT-4 leukemia; SR leukemia.
Holding throughout (assay): NCI-60 one-dose screen, 48 h (100 = growth as untreated, 0 = no growth, -100 = all killed)
What all share (settings): 10 µM unless noted

Turning to `Cc1ccc(NC(=O)COC(=O)c2ccc(S(=O)(=O)N3CCCCCC3)cc2)cc1`, the growth in the experiment with EKVX NSCLC was 111%; in the experiment on SN12C renal, 98.7%; in the experiment on UO-31 renal, 85.8%; in the experiment with TK-10 renal it was 178%; with ACHN renal it was 107%; in the experiment with CAKI-1 renal, 108%. The growth is 128% in the experiment on A498 renal, 135% in the experiment with CCRF-CEM leukemia, 127% with MOLT-4 leukemia and 131% in the experiment with SR leukemia.

In the case of `COc1ccc2c3c(c(OCCCN(C)C)nc2c1)-c1ccc(Cl)cc1C3=O`, the growth is 21.3% with EKVX NSCLC; 32.6% in the experiment with SN12C renal; -72.3% (active) in the experiment with UO-31 renal; 11.2% with TK-10 renal; -75.5% (active) with ACHN renal; 29.5% in the experiment with CAKI-1 renal. Besides, the growth in the experiment on A498 renal was 60.9%; in the experiment with CCRF-CEM leukemia, -39.7% (active); in the experiment on MOLT-4 leukemia, -17.2% (active); in the experiment on SR leukemia, -32.7% (active).

Take `Nc1ncc(-c2cnn(C3CCNCC3)c2)cc1-c1nc2cc(Cl)ccc2o1`: the growth in the experiment on EKVX NSCLC was -27.6% (active); with SN12C renal it was -100% (active); with UO-31 renal, -100% (active); in the experiment with TK-10 renal, -94.1% (active); with ACHN renal it was -96.8% (active); with CAKI-1 renal, -76.9% (active). Further, the growth in the experiment with A498 renal was -99.9% (active); with MOLT-4 leukemia, -91.8% (active).

For the compound `Cc1cc2c(cc1[N+](=O)[O-])NC(CNC(C)C)CC2` (stereo unspecified), the growth in the experiment on EKVX NSCLC is 95.2%; in the experiment with SN12C renal it was 105%; in the experiment on UO-31 renal, 90.7%; in the experiment on TK-10 renal, 97.1%; with ACHN renal, 99.7%; in the experiment with CAKI-1 renal, 99.7%. Moreover, the growth with A498 renal was 102%; with CCRF-CEM leukemia, 130%; with MOLT-4 leukemia, 69.6%; in the experiment on SR leukemia it was 119%.

As for `O=[N+]([O-])c1ccc(N/N=C/c2c(O)ccc3ccccc23)nc1`, the growth in the experiment on EKVX NSCLC is 32.3%; in the experiment with SN12C renal, 49.4%; in the experiment with UO-31 renal it was 9.52% (active); with TK-10 renal it was 47.3%; with ACHN renal, 15%; in the experiment on CAKI-1 renal, 6.36% (active). Besides, the growth with A498 renal is 111%; in the experiment with CCRF-CEM leukemia, 2.5% (active); with MOLT-4 leukemia, 10.5%; in the experiment on SR leukemia, 14.1%.

With `Cc1cc(C)n(C(=O)c2nn(-c3ccc(Cl)cc3)cc2O)n1`, the growth is 66.8% in the experiment on EKVX NSCLC; 25.6% with SN12C renal; 13.7% with UO-31 renal; 35.7% in the experiment with TK-10 renal; 33.4% with ACHN renal; 77.6% in the experiment on CAKI-1 renal. Also, the growth was 56.2% in the experiment with A498 renal, 13% with CCRF-CEM leukemia, 9.99% (active) in the experiment on MOLT-4 leukemia and 3.49% (active) in the experiment with SR leukemia.

Take `Cn1[nH]cc(/C=N/C(N)=O)c1=O`: the growth in the experiment on EKVX NSCLC was 123%; in the experiment on SN12C renal, 108%; in the experiment on UO-31 renal it was 106%; in the experiment with TK-10 renal, 109%; in the experiment on ACHN renal, 109%; with CAKI-1 renal it was 109%. For the same compound, the growth is 104% with A498 renal, 94.8% in the experiment with CCRF-CEM leukemia, 105% in the experiment on MOLT-4 leukemia and 103% in the experiment with SR leukemia.

For the compound `COC(=O)CCC1=C(C)C(C)=N/C1=C\c1[nH]c(-c2ccc[nH]2)cc1OC`, the growth with EKVX NSCLC was 29.9%; in the experiment on SN12C renal it was 13.9%; in the experiment on UO-31 renal, -67% (active); with TK-10 renal it was 16%; with ACHN renal it was -7.31% (active); in the experiment on CAKI-1 renal, 11.6%. Besides, the growth in the experiment on A498 renal is 4.29% (active); with CCRF-CEM leukemia, -22.7% (active); in the experiment with MOLT-4 leukemia, -29.7% (active); in the experiment on SR leukemia it was -31.4% (active).

For the compound `Cc1ccccc1NC(=O)c1cc2ccccc2cc1O`, the growth was 43.8% in the experiment with EKVX NSCLC; 30.2% in the experiment on SN12C renal; -8.7% (active) with UO-31 renal; 60.1% in the experiment on TK-10 renal; 34% with ACHN renal; 41.4% with CAKI-1 renal. For the same compound, the growth with A498 renal is 43%; in the experiment with MOLT-4 leukemia it was 14.2%.

In the case of `c1ccc(Nc2nnc(-c3cc(-c4cccnc4)n(-c4ccccc4)n3)s2)cc1`, the growth with EKVX NSCLC was 83%; in the experiment with SN12C renal, 87.7%; in the experiment with UO-31 renal, 56.9%; in the experiment on TK-10 renal, 88.6%; in the experiment on ACHN renal, 81.7%; in the experiment with CAKI-1 renal it was 46.4%. Also, the growth in the experiment with A498 renal was 74.4%; in the experiment on CCRF-CEM leukemia, 72.6%; in the experiment with MOLT-4 leukemia, 56.5%; in the experiment with SR leukemia it was 67.1%.

As for `Nc1ccc2c3c(cccc13)-c1ccccc1-2`, the growth was 87.4% in the experiment on EKVX NSCLC; 55.8% in the experiment on SN12C renal; 32.3% in the experiment with UO-31 renal; 116% in the experiment with TK-10 renal; 95.2% with ACHN renal; 69.4% in the experiment with CAKI-1 renal. Also, the growth was 85.9% in the experiment with A498 renal, 25.1% in the experiment with CCRF-CEM leukemia, 32.4% with MOLT-4 leukemia and 93.1% in the experiment with SR leukemia.

Regarding `COc1ccc(/C=N/NC(=O)c2ccc(S(C)(=O)=O)cc2)cc1OC`, the growth is 103% with EKVX NSCLC; 98.3% with SN12C renal; 90.8% with UO-31 renal; 96.9% with TK-10 renal; 102% in the experiment with ACHN renal; 89% in the experiment on CAKI-1 renal. Further, the growth was 94.6% in the experiment on A498 renal, 103% with CCRF-CEM leukemia, 65.9% in the experiment with MOLT-4 leukemia and 92.5% in the experiment with SR leukemia.

Regarding `O=C(c1nn(-c2ccc(Cl)cc2)cc1O)n1nc(C(F)(F)F)cc1-c1ccccc1`, the growth was 31.5% in the experiment on EKVX NSCLC; 45.9% with SN12C renal; 37% in the experiment with UO-31 renal; 69.3% in the experiment on TK-10 renal; 38.8% in the experiment on ACHN renal; -20.6% (active) in the experiment on CAKI-1 renal. Also, the growth was 76% in the experiment with A498 renal, 0.973% (active) in the experiment with CCRF-CEM leukemia, 13.1% in the experiment on MOLT-4 leukemia and -30.4% (active) in the experiment with SR leukemia.

As for `COC(=O)CCC1=C(C)/C(=C/c2[nH]c(-c3ccc[nH]3)cc2OC)N=C1C`, the growth in the experiment with EKVX NSCLC is 46.4%; in the experiment with SN12C renal, 34.8%; in the experiment with UO-31 renal it was -50.9% (active); with TK-10 renal, 28.1%; with ACHN renal, 8.35% (active); with CAKI-1 renal, 11.1%. Also, the growth was 66.8% in the experiment with A498 renal, -23.6% (active) in the experiment on CCRF-CEM leukemia, -28.3% (active) in the experiment with MOLT-4 leukemia and -32.1% (active) in the experiment on SR leukemia.
